Assay outcomes from PubChem BioAssay.
TDP1 block = inhibitors of human tyrosyl-DNA phosphodiesterase TDP1 | Potency, µM (titrated, usually from 130 µM), actives largely listed as inhibitors | recombinant TDP1, AlphaScreen DNA substrate cleavage | actives 0.28% (n = 350,000); further: nearly all actives have a fitted effect of over 40% in size
Target sequence (Q9NUW8 whole entry, looked up): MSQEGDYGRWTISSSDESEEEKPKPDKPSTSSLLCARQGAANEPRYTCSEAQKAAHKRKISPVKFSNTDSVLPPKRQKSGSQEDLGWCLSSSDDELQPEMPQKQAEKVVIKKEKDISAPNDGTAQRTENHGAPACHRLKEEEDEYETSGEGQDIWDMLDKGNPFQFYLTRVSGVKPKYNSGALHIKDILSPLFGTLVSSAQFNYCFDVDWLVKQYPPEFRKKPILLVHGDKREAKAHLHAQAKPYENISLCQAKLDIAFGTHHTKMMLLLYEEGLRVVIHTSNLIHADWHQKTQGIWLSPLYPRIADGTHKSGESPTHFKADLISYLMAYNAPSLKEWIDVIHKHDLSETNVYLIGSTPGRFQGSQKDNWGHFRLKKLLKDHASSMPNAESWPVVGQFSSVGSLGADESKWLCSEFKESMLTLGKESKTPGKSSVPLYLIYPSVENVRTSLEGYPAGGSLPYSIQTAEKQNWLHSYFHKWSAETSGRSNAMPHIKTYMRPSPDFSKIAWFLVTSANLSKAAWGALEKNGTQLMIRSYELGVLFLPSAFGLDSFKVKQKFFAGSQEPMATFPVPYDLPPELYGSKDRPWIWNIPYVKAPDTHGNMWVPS
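AlphaScreen read-out: signal falls as enzyme removes the 3' tyrosine-FITC from a 5'-biotinylated DNA oligo (15 nM, 5 min, RT). Enzyme was E. coli-made recombinant Tdp1 at 1 nM, exposed to compound for 15 min beforehand; beads 10 ug/ml, 10 min.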
TDP1 cell CPT = growth inhibition of DT40 Tdp1-/-;hTDP1 cells with camptothecin (screen for TDP1 inhibitors); Potency, µM (titrated, usually from 46.2 µM), hits mostly inhibitors; chicken DT40 Tdp1-/-;hTDP1 cells + 20 nM CPT, ATP luminescence, 48 h; actives 12% (n = 420,000); further: nearly all actives have a fitted effect of over 55% in size
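Cell growth measured by CellTiter-Glo luminescence after a minimum 48 h, 37 C compound exposure with 20 nM CPT in Tdp1-knockout DT40 cells stably expressing hTDP1, seeded 400/well; qHTS titration format.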
IL-1B inflam inh = blocks inflammasome-driven IL-1 beta release. THP-1 LPS/ATP IL-1B secretion, AlphaLISA, 16 h; stronger effect = lower value. activity change, % at 57.5 µM. actives 4.7% (n = 360,000). AID 743279; in the data active means activity change below about -50%; inconclusive means mostly about -30% to -49%
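THP-1 cells pretreated 1 hr with compounds (up to 57.5 uM final), then stimulated with LPS (250 ng/mL final) plus ATP (1.25 mM final); secreted IL-1B measured by AlphaLISA after 16 hr, decreased signal indicating inhibition.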
TGFb SMAD3 inh = TGF-b pathway inhibition; AID 588855; HepG2 CAGA-GFP TGF-b/SMAD3 reporter, GFP fluorescence, 18 h; TGF-beta stimulated, 500 pg/mL final; actives 1.2% (n = 410,000); Potency, µM (highest dose often 46.1 µM), actives largely listed as inhibitors; further: nearly all actives have a fitted effect of over 65% in size
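Using HEPG2 CAGA-GFP reporter cells at 1000 cells/well, we pinned test compounds, stimulated with recombinant TGF-beta (500 pg/mL final) and measured total well GFP after 18 h.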
TDP1 cell noCPT = qHTS for Inhibitors of human tyrosyl-DNA phosphodiesterase 1 (TDP1): qHTS in cells in absence of CPT; Potency, µM (doses to about 46.2 µM), most hits filed as inhibitors; actives 15% (n = 420,000); DT40 Tdp1-/- hTDP1 cells, no CPT, ATP luminescence, 48 h; further: nearly all actives have a fitted effect of over 55% in size
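Camptothecin absent (DMSO only). Human TDP1-complemented DT40 knockout cells, 400 cells/well, 37 °C for minimum 48 hr; ATP measured via CellTiter-Glo, 30 min dark incubation, luminescence.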
HepG2 viability = kills HepG2 cells in TGF-b inhibitor counter-screen | HepG2 CAGA-GFP viability, ATP luminescence, 18 h | Potency, µM (highest dose often 46.1 µM), most hits filed as cytotoxic | actives 0.76% (n = 410,000) | AID 588856
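CellTiter-Glo luminescence gave cytotoxicity after 18 hours at 37 degrees C. The cells were HepG2 CAGA-GFP in 1% FBS DMEM, stimulated with 500 pg/mL TGF-beta after compound addition. %Activity was normalised to no-cell wells (complete cell-killing) and DMSO (no toxicity), and curves were fitted and classified.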
Large screens that a line does not name were inactive; ! = not confirmed by another sample. Rows were chosen to be rich in hits. Some 18% of all compounds tested hit in one or more screens of this group. Unless noted, the call rests on the fitted dose curve; in most records, active means well fitted curve in the direction sought with a large enough effect; inconclusive means small, poorly fitted or top-dose-only effect, or another doubt; inactive means no such curve, though single readings can be large; an effect the other way counts as inactive or inconclusive.

N/C(=N/O)c1ccccc1N1CCC(Cc2ccccc2)CC1	TDP1 cell CPT inconclusive, TGFb SMAD3 inh inconclusive, TDP1 cell noCPT 14.6µM
COc1cccc(C(=O)CN2CCN(S(=O)(=O)c3ccc(Cl)cc3)CC2)c1	TDP1 cell CPT inconclusive, TGFb SMAD3 inh inconclusive, TDP1 cell noCPT inconclusive (no result: IL-1B inflam inh)
CCc1ccc(Nc2nc3c(S(=O)(=O)c4cccc(Cl)c4)nnn3c3ccsc23)cc1	TDP1 cell CPT 6.5µM, TDP1 cell noCPT 4.6µM (no result: IL-1B inflam inh)
COc1ncc2nc(-c3ccc(Cl)cc3)c(=O)n(Cc3cccs3)c2n1	none (no result: TDP1 block, IL-1B inflam inh, TGFb SMAD3 inh, HepG2 viability)
Cc1ccc(NC(=O)CC2Oc3ccccc3NC2=O)cc1C (stereo not given)	TGFb SMAD3 inh inconclusive (no result: IL-1B inflam inh)
c1ccc2c(c1)ncc1cccn12	none
COc1ccc(-n2c(=S)[nH]c3cc(C(=O)NCc4ccco4)ccc3c2=O)cc1OC	none
CNc1ncncc1-c1ccccc1C(F)(F)F	none (no result: TDP1 block, IL-1B inflam inh, TGFb SMAD3 inh, HepG2 viability)
CC1CCc2c(nc3ncnn3c2NCCc2ccccc2F)C1 (stereo not given)	TDP1 cell CPT inconclusive, TDP1 cell noCPT 13µM (no result: IL-1B inflam inh)
O=C(Nc1ccc(Br)cc1)C1CCCN1S(=O)(=O)c1cccs1 (stereo not given)	TDP1 cell CPT 21µM, TDP1 cell noCPT 13µM
CC(C)C[C@H](NC(=O)CNC(=O)[C@H](Cc1ccc(O)cc1)NC(=O)[C@H](CO)NC(=O)[C@H](Cc1c[nH]c2ccccc12)NC(=O)[C@H](Cc1cnc[nH]1)NC(=O)[C@@H]1CCC(=O)N1)C(=O)N[C@@H](CCCN=C(N)N)C(=O)N1CCC[C@H]1C(=O)NCC(N)=O (stereo in doubt)	none (no result: TDP1 block, IL-1B inflam inh, TGFb SMAD3 inh, HepG2 viability)
CC(C)(C)OC(=O)N1CCC(c2c(C(=O)NCc3ccco3)cnn2-c2ccc(F)cc2F)CC1	TDP1 cell CPT 23µM, TGFb SMAD3 inh inconclusive, TDP1 cell noCPT inconclusive (no result: IL-1B inflam inh)
O=C(COc1ccccc1)Nc1ccc(S(=O)(=O)N(Cc2ccccc2)c2ccccc2)cc1	TDP1 cell CPT inconclusive, TDP1 cell noCPT 15µM (no result: IL-1B inflam inh)
S=c1nc(NCCc2ccccc2Cl)c2ccccc2[nH]1	TDP1 cell noCPT 26µM (no result: TDP1 block)
COc1ccc(CCNC[C@H](O)c2ccc(O)cc2)cc1OC	TDP1 cell noCPT inconclusive (no result: TDP1 block, IL-1B inflam inh, TGFb SMAD3 inh, HepG2 viability)
CCOC(=O)N1CCN(C(=O)CN(Cc2ccc(Cl)cc2)S(=O)(=O)c2ccccc2)CC1	TDP1 cell CPT inconclusive, TDP1 cell noCPT 21µM
COC(=O)C1OC(=O)C2O[C@@]23[C@]2(C)C(OC(C)=O)CC4C(C)(C)C(=O)CC[C@]4(C)C2CC[C@@]13C (stereo not given in full)	none (no result: IL-1B inflam inh, TGFb SMAD3 inh, HepG2 viability)
COc1cc(F)c(S(=O)(=O)Nc2c(C)n(C)n(-c3ccccc3)c2=O)cc1OC	TGFb SMAD3 inh inconclusive (no result: IL-1B inflam inh)
CC(C)(C)n1nc(-c2ccc(F)cc2)c2c(N)ncnc21	TDP1 cell CPT 23µM, TGFb SMAD3 inh inconclusive, TDP1 cell noCPT 16µM
Cc1ccc(CN2c3ccccc3S(=O)(=O)c3ccccc32)cc1	TDP1 cell CPT 26µM, TGFb SMAD3 inh inconclusive, TDP1 cell noCPT inconclusive (no result: IL-1B inflam inh)
CC1(C)C2(Cl)C(Cl)C(Cl)C(Cl)(C(Cl)Cl)C1(Cl)C2Cl (stereo not given)	none (no result: IL-1B inflam inh, TGFb SMAD3 inh, HepG2 viability)
C=CCN(c1ccc(Cl)cc1)S(=O)(=O)c1cccc(C(=O)O)c1	none
Clc1ccc(-c2csc3ncnc(NCCN4CCOCC4)c23)cc1	TDP1 cell CPT 18µM, TDP1 cell noCPT 13µM
CCCCC(CC)CNCC(CC)CCCC (stereo not given)	none (no result: TDP1 cell CPT, IL-1B inflam inh, TGFb SMAD3 inh, TDP1 cell noCPT, HepG2 viability)
O=C(O)c1ccccc1Nc1cc(Cl)c2nonc2c1[N+](=O)[O-]	none
COC(=O)C1=CN(Cc2ccccc2)C=C(C(=O)OC)C1c1cc(F)ccc1F	TDP1 cell noCPT inconclusive (no result: TDP1 block)
O=C(CC1C(=O)NCCN1Cc1c(F)cccc1Cl)NCCCOc1cccnc1 (stereo not given)	none
COc1cc(OC)cc(C(=O)NCC2CCCN(C(=O)c3oc(C)cc3C)C2)c1 (stereo not given)	TDP1 cell CPT inconclusive, TDP1 cell noCPT inconclusive
COc1ccc(NC(=O)CSc2nc3c(c(=O)[nH]2)CCC3)cc1	none (no result: IL-1B inflam inh)
